High-throughput results deposited in PubChem by National Center for Advancing Translational Sciences (NCATS).
Pf growth 96h – P. falciparum growth inhibition at 96 hour, primary screen for plastid delayed-death inhibitors. 6.9% of 320,000 active. P. falciparum luciferase reporter growth, 96 h. AID 504834. Potency, µM (series often up to 28.7 µM), for the others: at the highest dose activity change, negative = inhibition, usual class: inhibitors; further: on the % scale 0 is the no-effect control and ±100 the full control effect
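Delayed-death screen, second-generation endpoint: infected erythrocytes, 2% hematocrit, 0.05% parasitemia final; 96 hours at 37 C, 5% CO2; luciferase detection reagent; luminescence decrease equals reduced growth.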
Pf growth 48h – P. falciparum growth inhibition at 48 hours (one generation); P. falciparum luciferase growth in erythrocytes, 48 h; Potency, µM (top dose mostly 28.7 µM), for inactives: at the top dose activity change, negative = inhibition, hits mostly inhibitors; 5.9% of 310,000 active; further: on the % scale 0 is the no-effect control and ±100 the full control effect
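Parasite viability was followed by luminescence of a genomically integrated firefly luciferase. Cultures held 0.1% parasitemia at 2% hematocrit (final), incubated under 5% CO2 at 37 C.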
SARS PLP yeast – inhibitors of SARS-CoV papain-like protease in yeast; 0.19% of 330,000 active; S. cerevisiae expressing SARS-CoV PLpro, growth rescue; AID 485353; Potency, µM (series often up to 32.9 µM), for the others: at the highest dose activity, positive = growth rescue, most hits filed as activators; calls by dose curve; further: 0% is about no effect; nearly all actives have a fitted effect of over 55% in size
AMA1-RON2 inh – inhibitors of Plasmodium falciparum AMA1-RON2 interaction; AlphaScreen AMA1-biotinylated RON2 peptide binding; Potency, µM (titrated, usually from 58.2 µM), for the others: top-dose activity change, negative = inhibition, actives largely listed as inhibitors; 0.2% of 360,000 active;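 further: 0% = vehicle wells and -100% = peptide control; nearly all actives have a fitted effect of over 45% in size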
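AMA1 (3D7) with his tag at 25 nM final met compounds first, then biotinylated RON2 peptide at 25 nM; detection used donor plus acceptor beads, 10 µg/mL apiece, read by AlphaScreen after 30 min at room temperature.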
Numbers without * were called inactive; i = inactive; ? = inconclusive; / = not tested or not shown; [ ] = remark or other dose. An excerpt weighted towards active compounds, which were near 9.4% of everything screened. Unless noted, the call rests on the fitted dose curve; in most records, active means well fitted curve in the direction sought with a large enough effect; inconclusive means small, poorly fitted or top-dose-only effect, or another doubt; inactive means no such curve, though single readings can be large; an effect the other way counts as inactive or inconclusive. Potency means the concentration at half of the fitted maximal effect.

SMILES	Pf growth 96h	Pf growth 48h	SARS PLP yeast	AMA1-RON2 inh
COc1ccc2c(c1)Cc1sc(NC(=O)c3cccs3)nc1-2	-10%	5.9µM*	-17%	-2%
Cc1ccc(NC(=O)c2ccc(F)cc2F)cc1	/	/	/	15%
CCOc1ccc(OCCC(=O)Nc2cccc(S(=O)(=O)N3CCCC3)c2)cc1	15µM*	?	-2%	-5%
CCN(CC)c1nc2c(c(=O)[nH]c(=O)n2C)n1Cc1ccccc1	-21%	14%	-2%	-3%
O=c1cc(CSc2ccc(Cl)cc2)nc(-c2ccccn2)[nH]1	1.9µM*	2.3µM*	-5%	-38%
Cc1ccccc1/C=N/Nc1ccnc2cc(Cl)ccc12	0.83µM*	0.83µM*	-62%	-9%
O=C(NCc1ccc(F)cc1)c1cccc(NC2=NC3CS(=O)(=O)CC3S2)c1 (centres undefined)	0%	-14%	-3%	7%
Clc1ccc(Nc2nc(N3CCOCC3)nc(N3CCOCC3)n2)cc1Cl	13µM*	?	4%	-11%
O=C(NCc1ccc(F)cc1)N1CCN(S(=O)(=O)c2ccccc2F)CC1	-9%	7%	2%	-23%
CN1CCN(c2ccc(CNC(=O)c3cccc4c(-c5ccc(F)c(F)c5)coc34)cc2)CC1	/	/	/	14µM*
O=C(NCCCO)c1cc2c([nH]c3ccccc32)c(-c2ccccc2)n1	5.9µM*	?	0%	2%
Cc1ccc(NC(=O)c2cccc(N3C(=O)C4C5CCC(C5)C4C3=O)c2)c(C)c1 (centres undefined)	17%	10µM*	10%	11%
COCCn1c(SCC(=O)NCCc2ccccc2)nnc1-c1ccco1	1%[5.75 µM]	7%	-11%	11%
CN(CCCC1CCCC1)C(=O)CC1C(=O)NCCN1Cc1cccc(F)c1F (centres undefined)	?	?	-6%	19%
CCCNc1nc2c(c(=O)n(C)c(=O)n2C)n1Cc1ccc(F)cc1	-7%	1%	1%	0%
CCSc1ncc(Cl)c(C(=O)Nc2ccc(S(N)(=O)=O)cc2)n1	9.3µM*	5%	1%	53%
COc1ccc(CCNCc2ccc(OCc3ccc(Cl)nc3)c(OC)c2)cc1OC	12µM*	/	11%	-7%
Oc1ccc[n+](CCCCC[n+]2cccc(O)c2)c1	24%	2%	0%	4%
CC(Oc1cccc(Cl)c1)C(=O)Nc1cc(S(=O)(=O)N2CCOCC2)ccc1N1CCCCC1 (centres undefined)	?	8.3µM*	5%	45%
Cc1cccc(C)c1NC(=O)COC(=O)c1cccc2c1C(=O)c1ccccc1C2=O	-17%	10%	28%	-1%
CCOc1cccc(CNCCc2c(C)[nH]c3ccc(OC(F)(F)F)cc23)c1O	?	1.9µM*	-1%	-5%
COc1ccc(-c2cc(C(=O)Nc3c(C)n(C)n(-c4ccccc4)c3=O)c3ccccc3n2)cc1OC	23%	?	-1%	14%
O=C(Nc1cc(C(=O)N2CCOCC2)cc(C(=O)N2CCOCC2)c1)c1cc(F)c(F)cc1Cl	29%	9%	4%	7%
COc1ccc2nc(NC(=O)c3cccs3)sc2c1	i	269%	-4%	-1%
CSCCC(NC(=O)c1ccccc1Cl)C(=O)NCC(c1ccco1)N1CCCCC1 (centres undefined)	7.4µM*	15µM*	0%	16%
SMILES	Pf growth 96h	Pf growth 48h	SARS PLP yeast	AMA1-RON2 inh
O=C(CSc1nnc(Cc2cccs2)n1CCc1ccccc1)N1CCCc2ccccc21	/	9.3µM*	-4%	-7%
CC(C)CC(=O)Nc1ccccc1N1CCCC1	-15%	2%	27%	-6%
COc1ccccc1NC(=O)c1c([N+](=O)[O-])c(C(C)(C)C)nn1C	?	?	-1%	-14%
CC1CCN(S(=O)(=O)c2ccc(NC(=O)c3ccco3)cc2)CC1	10%	3.7µM*	1%	-3%
COc1ccccc1N1CCN(C(=O)COc2ccc(Cl)cc2Br)CC1	8.3µM*	-27%	?	-11%
CCOc1ccc(NC2=C(OC)C(=O)c3ccccc3C2=O)cc1	1.2µM*	1.2µM*	-21%	8.9µM*
COC(=O)c1ccc(COC(=O)C2CCN(S(=O)(=O)c3ccc(C)c(C)c3)CC2)o1	44%	20%	3%	-26%
COc1ccc(OC)c(CN2CCC(C(=O)N3CCOCC3)CC2)c1	9.3µM*	0%	-11%	-12%
COc1ccc(S(=O)(=O)N2CCCCC2)cc1NC(=O)CCNC(=O)c1ccc(Cl)cc1	/	/	-3%	-4%
O=C(Nc1ccc(Cl)cc1)Nc1ccccc1CC[N+](=O)[O-]	?	12µM*	0%	19%
O=C(NCCc1ccccc1)Nc1ccc(Cl)cc1	17%	150%	-4%	-4%
